Measured values published in PubChem BioAssay (Tox21).
Results filed as inconclusive are left out. Where a call stands in place of a potency, no number is given. Values without a mark were called inactive. Activity calls are given as the source filed them. Unless noted, calls come from the whole dose curve; as a rule, active = well fitted curve in the direction sought with a large enough effect in the repeat runs; inconclusive = weak or mixed curves; inactive = no such curve, though single readings can be large; an effect the other way counts as inactive or inconclusive.

Assays:
[1] = qHTS assay to identify aromatase inhibitors - cell viability counter screen (AID 743084);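 note: cells stimulated with testosterone during compound exposure; nearly all actives have a fitted effect of over 55% in size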; note: potency is the fitted concentration of half-maximal effect
[2] = target: Aryl hydrocarbon receptor (Homo sapiens) (UniProt P35869); assay: qHTS assay to identify small molecule that activate the aryl hydrocarbon receptor (AhR) signaling pathway (AID 743085); note: nearly all actives have a fitted effect of over 15% in size; note: potency is the fitted concentration of half-maximal effect;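 for activation: HG2L7.5c1 human HepG2 liver cells with stably integrated DRE-driven firefly reporter; series mostly up to about 70 µM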
Aryl hydrocarbon receptor (Homo sapiens), sequence (P35869 whole entry, looked up): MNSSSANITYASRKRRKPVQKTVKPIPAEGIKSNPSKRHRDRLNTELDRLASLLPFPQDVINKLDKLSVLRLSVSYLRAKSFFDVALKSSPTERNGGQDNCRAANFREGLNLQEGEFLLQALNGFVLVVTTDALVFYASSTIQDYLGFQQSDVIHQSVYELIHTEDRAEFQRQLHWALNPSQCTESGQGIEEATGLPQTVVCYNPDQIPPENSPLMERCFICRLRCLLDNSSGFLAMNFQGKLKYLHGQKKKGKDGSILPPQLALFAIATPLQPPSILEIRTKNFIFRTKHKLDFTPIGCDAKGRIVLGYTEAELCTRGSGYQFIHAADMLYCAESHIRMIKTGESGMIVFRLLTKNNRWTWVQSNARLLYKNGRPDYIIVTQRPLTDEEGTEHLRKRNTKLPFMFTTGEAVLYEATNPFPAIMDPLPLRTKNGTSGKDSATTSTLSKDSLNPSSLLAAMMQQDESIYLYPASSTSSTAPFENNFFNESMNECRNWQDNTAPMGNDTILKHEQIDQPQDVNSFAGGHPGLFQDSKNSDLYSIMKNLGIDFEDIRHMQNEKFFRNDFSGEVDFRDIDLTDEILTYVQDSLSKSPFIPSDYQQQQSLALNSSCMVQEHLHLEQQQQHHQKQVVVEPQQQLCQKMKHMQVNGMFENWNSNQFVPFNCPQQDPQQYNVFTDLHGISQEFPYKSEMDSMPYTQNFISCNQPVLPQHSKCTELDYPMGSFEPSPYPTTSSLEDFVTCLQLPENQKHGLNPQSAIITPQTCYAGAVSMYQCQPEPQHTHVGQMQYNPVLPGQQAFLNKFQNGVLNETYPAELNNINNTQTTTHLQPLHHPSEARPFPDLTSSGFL
Method in brief: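 AhR agonist activity is inferred from enhanced light output of a DRE-controlled firefly luciferase reporter in HepG2 cells, measured with ONE-Glo following 24 h treatment at 37C.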

[3] = qHTS assay to identify small molecule that activate the aryl hydrocarbon receptor (AhR) signaling pathway - cell viability counter screen (AID 743086); note: nearly all actives have a fitted effect of over 45% in size; note: potency is the fitted concentration of half-maximal effect
Method in brief: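 HepG2-AhR-luc (HG2L7.5c1) cells, 4000/well, treated 24 h at 37 C with compound; viability measured as CellTiter-Fluor fluorescence after 30 min in the same wells as the luciferase read.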

[4] = target: Peroxisome proliferator-activated receptor gamma (Homo sapiens) (UniProt P37231); assay: qHTS assay to identify small molecule antagonists of the peroxisome proliferator-activated receptor gamma (PPARg) signaling pathway (AID 743191; calls by dose curve; note: series mostly up to about 63 µM; nearly all actives have a fitted effect of over 30% in size)
Peroxisome proliferator-activated receptor gamma (Homo sapiens), sequence (P37231 whole entry, looked up): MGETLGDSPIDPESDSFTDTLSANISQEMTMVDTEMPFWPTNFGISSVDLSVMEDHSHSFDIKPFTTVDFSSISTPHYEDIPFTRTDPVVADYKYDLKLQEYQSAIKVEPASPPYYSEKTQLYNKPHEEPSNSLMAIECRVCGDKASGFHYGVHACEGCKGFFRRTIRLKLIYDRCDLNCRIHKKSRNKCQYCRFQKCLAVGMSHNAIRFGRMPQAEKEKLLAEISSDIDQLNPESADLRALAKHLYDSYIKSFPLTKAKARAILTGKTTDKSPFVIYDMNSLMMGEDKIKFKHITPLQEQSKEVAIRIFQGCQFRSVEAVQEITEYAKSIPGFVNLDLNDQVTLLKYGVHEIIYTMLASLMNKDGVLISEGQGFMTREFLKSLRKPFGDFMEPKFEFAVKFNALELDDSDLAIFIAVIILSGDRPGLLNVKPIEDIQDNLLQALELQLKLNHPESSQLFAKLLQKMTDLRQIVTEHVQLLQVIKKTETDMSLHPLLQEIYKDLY
Method in brief: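 GeneBLAzer PPARg UAS-bla HEK293H cells, 5 h post-plating, exposed to compounds 17 h at 37C. LiveBLAzer B/G FRET substrate added for 1 h at room temperature; beta-lactamase reporter read by fluorescence intensity.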

[5] = qHTS assay to identify small molecule antagonists of the peroxisome proliferator-activated receptor gamma (PPARg) signaling pathway - cell viability counter screen (AID 743194); conditions: Potency: co-treated with 50 nM rosiglitazone; note: nearly all actives have a fitted effect of over 55% in size
Method in brief: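 Cytotoxicity counter screen in PPARg-bla HEK293H cells, same wells as reporter assay. Compounds plus 50 nM rosiglitazone (final) for 17 h at 37 C, then viability read by CellTiter-Glo luminescence.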

[6] = qHTS assay for small molecule agonists of the antioxidant response element (ARE) signaling pathway (AID 743202; active = well fitted activation curve with a large enough effect in the signal ratio in the repeat runs, not every such curve was filed as active; the % refers to the signal ratio; note: potency is the fitted concentration of half-maximal effect)
Method in brief: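 ARE-bla HepG2 cells (beta-lactamase reporter under the antioxidant response element), plated 5 hours, then exposed to compounds 16 hours at 37 C. LiveBLAzer B/G FRET substrate added for 2 hours at room temperature; fluorescence intensity read.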

[7] = qHTS assay for small molecule agonists of the antioxidant response element (ARE) signaling pathway - cell viability counter screen (AID 743203; calls by dose curve; note: nearly all actives have a fitted effect of over 55% in size)
Method in brief: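 HepG2 cells carrying ARE-driven beta-lactamase; 2,000 cells/well; 5 hrs plating; compound pinned from DMSO; 16 hrs 37C/5% CO2; CellTiter-Glo added; 30 min RT; luminescence.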

[8] = qHTS assay for small molecule activators of the heat shock response signaling pathway - cell viability counter screen (AID 743209); note: nearly all actives have a fitted effect of over 50% in size
Method in brief: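 Luminescence from CellTiter-Glo, added after the beta-lactamase FRET read, gave the viability signal. Cells were HSE-bla HeLa treated with DMSO-dissolved compounds for 5 h at 37 C following overnight plating.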

[9] = qHTS assay for small molecule activators of the heat shock response signaling pathway (AID 743210; active = well fitted activation curve with a large enough effect in the signal ratio in the repeat runs, with a control signal flat, not every such curve was filed as active; the % refers to the signal ratio; note: series mostly up to about 63 µM)
Method in brief: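 HSE-bla HeLa cells (beta-lactamase reporter under heat shock response elements), plated overnight, then exposed to compounds 5 h at 37 C; LiveBLAzer B/G FRET substrate added, 2.5 h at room temperature, fluorescence intensity read.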

[10] = target: Peroxisome proliferator-activated receptor delta (Homo sapiens) (UniProt Q03181); assay: qHTS assay to identify small molecule agonists of the peroxisome proliferator-activated receptor delta (PPARd) signaling pathway (AID 743212; calls by dose curve)
Peroxisome proliferator-activated receptor delta (Homo sapiens), sequence (Q03181 whole entry, looked up): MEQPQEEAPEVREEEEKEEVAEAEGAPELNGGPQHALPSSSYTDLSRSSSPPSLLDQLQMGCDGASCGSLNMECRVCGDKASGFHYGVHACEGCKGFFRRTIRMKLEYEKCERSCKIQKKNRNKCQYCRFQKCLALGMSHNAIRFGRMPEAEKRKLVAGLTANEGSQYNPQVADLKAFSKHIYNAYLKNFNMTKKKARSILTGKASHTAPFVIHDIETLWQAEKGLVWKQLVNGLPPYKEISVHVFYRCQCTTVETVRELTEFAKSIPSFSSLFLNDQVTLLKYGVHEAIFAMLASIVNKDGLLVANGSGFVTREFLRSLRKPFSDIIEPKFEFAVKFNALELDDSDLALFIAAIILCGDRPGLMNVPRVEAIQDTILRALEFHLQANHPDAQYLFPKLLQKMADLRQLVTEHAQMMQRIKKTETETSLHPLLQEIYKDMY
Method in brief: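 GeneBLAzer UAS-bla HEK293H cells carrying a PPARδ construct were exposed to compounds at 37 °C. Beta-lactamase activity was read by FRET fluorescence after 2 h at room temperature with LiveBLAzer B/G substrate.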

[11] = target: Peroxisome proliferator-activated receptor delta (Homo sapiens) (UniProt Q03181); assay: qHTS assay to identify small molecule antagonists of the peroxisome proliferator-activated receptor delta (PPARd) signaling pathway (AID 743215; active = well fitted inhibition curve with a large enough effect in the signal ratio in the repeat runs, not every such curve was filed as active; the % refers to the signal ratio;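 note: cells stimulated with agonist L165041 at 300 nM final during compound exposure; series mostly up to about 62 µM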)
Method in brief: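 Read-out is beta-lactamase FRET fluorescence, measured 2 h after substrate addition at room temperature. Beforehand, UAS-bla HEK293H cells carrying the PPARd reporter were exposed to compounds with L165041 at 300 nM final for 17 h at 37 C.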

[12] = target: Bile acid receptor (Homo sapiens) (UniProt Q96RI1); assay: qHTS assay to identify small molecule antagonists of the farnesoid-X-receptor (FXR) signaling pathway (AID 743217; active = well fitted inhibition curve with a large enough effect in the signal ratio in the repeat runs, not every such curve was filed as active; the % refers to the signal ratio)
Bile acid receptor (Homo sapiens), sequence (Q96RI1 whole entry, looked up): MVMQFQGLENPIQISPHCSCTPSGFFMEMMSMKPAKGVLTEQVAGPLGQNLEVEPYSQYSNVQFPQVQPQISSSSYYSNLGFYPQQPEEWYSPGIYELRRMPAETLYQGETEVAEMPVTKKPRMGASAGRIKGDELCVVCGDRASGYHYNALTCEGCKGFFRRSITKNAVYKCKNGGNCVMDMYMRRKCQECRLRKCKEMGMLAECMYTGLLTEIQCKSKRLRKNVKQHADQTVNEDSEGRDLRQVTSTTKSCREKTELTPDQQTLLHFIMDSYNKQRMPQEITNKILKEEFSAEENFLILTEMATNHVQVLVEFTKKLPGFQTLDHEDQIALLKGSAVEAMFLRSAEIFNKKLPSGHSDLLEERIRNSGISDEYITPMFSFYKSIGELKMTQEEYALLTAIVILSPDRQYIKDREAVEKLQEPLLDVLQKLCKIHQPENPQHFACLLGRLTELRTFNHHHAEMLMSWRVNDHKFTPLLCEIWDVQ
Method in brief: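 HEK 293T FXR-UAS-bla, 5000 cells/well; compound + CDCA 50 uM final; 16 h, 37 °C; B/G FRET substrate 2 h RT; fluorescence.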

[13] = qHTS assay to identify small molecule agonists of the farnesoid-X-receptor (FXR) signaling pathway - cell viability counter screen (AID 743218); note: nearly all actives have a fitted effect of over 45% in size
Method in brief: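 HEK 293T FXR-bla cells; 5 h pre-incubation, 16 h compound exposure at 37 C; LiveBLAzer substrate 2 h RT, then CellTiter-Glo 30 min RT, luminescence.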

[14] = target: Bile acid receptor (Homo sapiens) (UniProt Q96RI1); assay: qHTS assay to identify small molecule agonists of the farnesoid-X-receptor (FXR) signaling pathway (AID 743220; active = well fitted activation curve with a large enough effect in the signal ratio in the repeat runs, not every such curve was filed as active; the % refers to the signal ratio)
Method in brief: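 Beta-lactamase reporter under UAS control in GeneBLAzer FXR HEK 293T cells (5000/well) measured with LiveBLAzer FRET substrate after 2 h at room temperature. Compound exposure lasted 16 h at 37C.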

[15] = qHTS assay to identify small molecule agonists of the peroxisome proliferator-activated receptor delta (PPARd) signaling pathway - cell viability counter screen (AID 743211); note: nearly all actives have a fitted effect of over 55% in size; note: potency is the fitted concentration of half-maximal effect
Method in brief: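 qHTS cell viability: PPARd-bla HEK293H; 17 h cpd, 37C; CellTiter-Glo, luminescence at 30 min RT.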

[16] = qHTS assay to identify small molecule antagonists of the peroxisome proliferator-activated receptor delta (PPARd) signaling pathway - cell viability counter screen (AID 743213); note: nearly all actives have a fitted effect of over 50% in size
Method in brief: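 HEK293H PPARd UAS-bla cells, 5 h pre-incubation, compound + L165041 300 nM final, 17 h 37 C; B/G FRET substrate 2 h RT; then CellTiter-Glo 30 min RT, luminescence.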

[17] = qHTS assay to identify small molecule antagonists of the farnesoid-X-receptor (FXR) signaling pathway - cell viability counter screen (AID 743221; active = well fitted cell-killing curve with a large enough effect in the repeat runs, not every such curve was filed as active; note: nearly all actives have a fitted effect of over 50% in size)
Method in brief: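 After a 5 h settling period, FXR-bla HEK 293T cells receive compound and chenodeoxycholic acid (50 uM final) and incubate 16 h at 37 C; CellTiter-Glo luminescence, read after 30 min at room temperature, reports cell viability.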

[18] = target: Vitamin D3 receptor (Homo sapiens) (UniProt P11473); assay: qHTS assay to identify small molecule agonists of the vitamin D receptor (VDR) signaling pathway (AID 743222; calls by dose curve)
Vitamin D3 receptor (Homo sapiens), sequence (P11473 whole entry, looked up): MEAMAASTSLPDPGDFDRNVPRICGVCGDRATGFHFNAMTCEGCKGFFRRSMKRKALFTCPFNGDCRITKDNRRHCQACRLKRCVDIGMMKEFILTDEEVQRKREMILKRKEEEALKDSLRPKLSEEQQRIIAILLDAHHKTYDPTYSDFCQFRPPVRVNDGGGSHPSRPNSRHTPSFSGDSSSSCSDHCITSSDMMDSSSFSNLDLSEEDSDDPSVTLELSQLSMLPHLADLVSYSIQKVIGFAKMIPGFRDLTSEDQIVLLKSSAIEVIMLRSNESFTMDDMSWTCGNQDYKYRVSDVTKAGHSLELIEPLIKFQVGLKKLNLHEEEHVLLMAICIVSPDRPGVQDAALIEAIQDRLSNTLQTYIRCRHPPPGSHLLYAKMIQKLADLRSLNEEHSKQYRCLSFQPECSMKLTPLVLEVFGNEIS
Method in brief: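 VDR-bla cells, 2,000/well; 4 h preincubation 37C; cpd (DMSO) 16 h; LiveBLAzer B/G substrate 2 h RT; fluorescence intensity read.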

[19] = target: Peroxisome proliferator-activated receptor gamma (Homo sapiens) (UniProt P37231); assay: qHTS assay to identify small molecule agonists of the peroxisome proliferator-activated receptor gamma (PPARg) signaling pathway (AID 743094; active = well fitted activation curve with a large enough effect in the signal ratio in the repeat runs, not every such curve was filed as active; the % refers to the signal ratio)
Method in brief: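 Beta-lactamase FRET fluorescence was the read-out after a 1 h room-temperature substrate step, following 17 h compound treatment at 37C of HEK293H cells expressing a UAS-driven bla reporter responsive to PPARg.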

[20] = target: Vitamin D3 receptor (Homo sapiens) (UniProt P11473); assay: qHTS assay to identify small molecule antagonists of the vitamin D receptor (VDR) signaling pathway (AID 743223; active = well fitted inhibition curve with a large enough effect in the signal ratio in the repeat runs, not every such curve was filed as active; the % refers to the signal ratio)
Method in brief: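 Reporter line VDR-bla; stimulus 1alpha,25-(OH)2 vitamin D3, 3 nM final; compound co-addition, 16 h 37C/5% CO2; LiveBLAzer B/G substrate 2 h RT; fluorescence intensity.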

| Structure (SMILES) | Potency [1] | Potency [2] | Potency [3] | Potency [4] | Potency [5] | Potency [6] | Potency [7] | Potency [8] | outcome [9] | outcome [10] | Potency [11] | Potency [12] | Potency [13] | outcome [14] | Potency [15] | Potency [16] | Potency [17] | outcome [18] | Potency [19] | outcome [20] |
| --- | --- | --- | --- | --- | --- | --- | --- | --- | --- | --- | --- | --- | --- | --- | --- | --- | --- | --- | --- | --- |
| Clc1cccc(SC2CCNCC2)n1 | inactive | inactive | 29.8 µM (active) | inactive | inactive | inactive | inactive | inactive | inactive | inactive | inactive | inactive | inactive | inactive | – | – | – | – | – | – |
| c1ccc(C2CC2)c(OCC2=NCCN2)c1 | inactive | inactive | inactive | inactive | inactive | inactive | inactive | inactive | inactive | inactive | – | – | inactive | – | inactive | inactive | inactive | inactive | – | – |
| COC(C)(C)CCC[C@H](C)C/C=C/C(C)=C/C(=O)OC(C)C | inactive | inactive | inactive | – | – | – | – | – | – | – | – | – | – | – | 38.9 µM (active) | inactive | inactive | – | inactive | – |
| II | inactive | inactive | inactive | – | inactive | inactive | – | inactive | inactive | inactive | inactive | – | inactive | – | – | inactive | inactive | inactive | inactive | inactive |
| CCOP(=S)(OCC)SCSCC | inactive | inactive | inactive | – | inactive | inactive | inactive | inactive | inactive | inactive | inactive | inactive | inactive | inactive | inactive | – | inactive | inactive | inactive | – |
| O=C(C(Cl)(Cl)Cl)C(Cl)(Cl)Cl | inactive | inactive | inactive | – | – | inactive | inactive | inactive | inactive | inactive | inactive | inactive | inactive | inactive | inactive | inactive | inactive | inactive | inactive | inactive |
| O=C(O)c1ccccc1C(=O)Nc1cccc2ccccc12 | inactive | 13.7 µM (active) | inactive | inactive | inactive | – | inactive | inactive | inactive | inactive | inactive | inactive | inactive | inactive | inactive | inactive | inactive | inactive | – | – |
| C=CC(C)=O | inactive | inactive | inactive | – | inactive | inactive | inactive | inactive | inactive | inactive | inactive | inactive | inactive | inactive | inactive | inactive | inactive | – | inactive | – |
| c1ccoc1 | inactive | inactive | inactive | – | inactive | inactive | inactive | inactive | inactive | inactive | inactive | inactive | inactive | inactive | inactive | inactive | – | inactive | inactive | inactive |
| CCOC(=O)C(Cl)C(C)=O (configuration not stated) | inactive | inactive | inactive | – | inactive | inactive | inactive | inactive | inactive | – | – | – | – | – | inactive | inactive | inactive | inactive | inactive | inactive |
| CNC(C)Cc1ccccc1OC (configuration not stated) | inactive | inactive | inactive | – | inactive | inactive | inactive | inactive | inactive | inactive | inactive | – | – | – | – | inactive | – | inactive | inactive | – |
| C=CC(=O)OCC(C)C | inactive | inactive | inactive | – | inactive | inactive | inactive | inactive | – | inactive | inactive | – | inactive | – | inactive | inactive | inactive | inactive | inactive | – |
| COC(=O)C(Cl)C(=O)OC | inactive | inactive | inactive | – | inactive | – | inactive | – | inactive | inactive | inactive | – | – | inactive | inactive | inactive | inactive | – | inactive | – |
| ClP(Cl)(Cl)(Cl)Cl | inactive | inactive | inactive | inactive | inactive | inactive | inactive | inactive | inactive | inactive | – | inactive | inactive | inactive | inactive | inactive | inactive | inactive | – | inactive |
| O=[N+]([O-])c1cc(C(F)(F)F)cc([N+](=O)[O-])c1Cl | inactive | inactive | – | inactive | inactive | – | inactive | inactive | inactive | – | – | inactive | – | inactive | inactive | inactive | – | inactive | – | – |
| CCCCC(O)(Cn1cncn1)c1ccc(Cl)cc1Cl (configuration not stated) | 68.5 µM (active) | inactive | – | – | – | – | – | inactive | – | – | – | – | inactive | inactive | 54.9 µM (active) | – | – | – | inactive | – |
| NNC(=O)c1cccnc1 | inactive | – | inactive | inactive | inactive | inactive | inactive | inactive | inactive | inactive | inactive | inactive | – | inactive | inactive | inactive | – | inactive | inactive | inactive |
| COP(=O)(OC)O/C(=C/Cl)c1cc(Cl)c(Cl)cc1Cl | inactive | inactive | inactive | – | – | 5.75 µM (active) | inactive | inactive | inactive | inactive | – | inactive | inactive | inactive | – | inactive | inactive | – | – | – |
| CN1C(=O)NC(=O)C(C)(C2=CCCCC2)C1=O (configuration not stated) | inactive | – | inactive | – | inactive | inactive | inactive | inactive | inactive | inactive | – | – | inactive | – | inactive | – | inactive | – | inactive | – |
